Results from PubChem BioAssay (NCATS).
Where “and” joins values, the source holds several entries; their conditions need not be identical. Equal entries are not always repeated. Results filed as inconclusive are left out. Where a call stands in place of a potency, no number is given. Where a structure was tested more than once in an assay, its records may differ in their call. Calls of active or inactive are those of the source. Unless noted, calls come from the whole dose curve; as a rule, active = well fitted curve in the direction sought with a large enough effect; inconclusive = small, poorly fitted or top-dose-only effect, or another doubt; inactive = no such curve, though single readings can be large; an effect the other way counts as inactive or inconclusive.

Tests used:
[1] = target: Rap guanine nucleotide exchange factor 4 (Homo sapiens) (UniProt Q8WZA2); assay: Confirmatory qHTS for antagonist of cAMP-regulated guanine nucleotide exchange factor 4 (EPAC2) (AID 1645885); conditions: EPAC2 Rap1B-BODIPY-GDP exchange fluorescence, biochemical; series mostly up to 12.7 µM; note: nearly all actives have a fitted effect of over 25% in size; note: potency is the fitted concentration of half-maximal effect
Rap guanine nucleotide exchange factor 4 (Homo sapiens), sequence (Q8WZA2 whole entry, looked up): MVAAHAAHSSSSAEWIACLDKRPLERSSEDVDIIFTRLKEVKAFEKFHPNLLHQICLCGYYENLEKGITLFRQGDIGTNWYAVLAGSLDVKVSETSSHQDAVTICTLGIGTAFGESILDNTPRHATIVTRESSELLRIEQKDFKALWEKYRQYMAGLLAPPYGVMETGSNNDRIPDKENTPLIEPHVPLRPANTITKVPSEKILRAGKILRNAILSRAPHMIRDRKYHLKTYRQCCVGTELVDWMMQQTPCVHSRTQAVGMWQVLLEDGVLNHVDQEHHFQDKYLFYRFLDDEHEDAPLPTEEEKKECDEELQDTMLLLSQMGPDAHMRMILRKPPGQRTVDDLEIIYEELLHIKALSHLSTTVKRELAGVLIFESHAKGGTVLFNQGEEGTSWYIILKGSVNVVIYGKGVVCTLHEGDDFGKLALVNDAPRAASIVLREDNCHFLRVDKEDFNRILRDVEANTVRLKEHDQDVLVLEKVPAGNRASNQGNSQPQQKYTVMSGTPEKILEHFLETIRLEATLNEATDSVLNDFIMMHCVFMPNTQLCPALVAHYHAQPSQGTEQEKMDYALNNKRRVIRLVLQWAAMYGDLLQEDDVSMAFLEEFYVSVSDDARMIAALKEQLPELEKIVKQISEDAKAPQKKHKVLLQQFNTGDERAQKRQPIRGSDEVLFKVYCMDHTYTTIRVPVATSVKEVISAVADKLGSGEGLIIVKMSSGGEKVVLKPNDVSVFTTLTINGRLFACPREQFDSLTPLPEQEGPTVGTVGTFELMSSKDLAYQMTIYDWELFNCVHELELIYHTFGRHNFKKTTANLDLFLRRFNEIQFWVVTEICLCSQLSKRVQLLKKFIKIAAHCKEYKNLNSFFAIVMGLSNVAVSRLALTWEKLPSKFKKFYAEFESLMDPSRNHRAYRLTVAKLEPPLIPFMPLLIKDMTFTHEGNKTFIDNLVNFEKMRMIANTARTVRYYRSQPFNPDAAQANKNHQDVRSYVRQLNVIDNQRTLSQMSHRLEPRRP

[2] = target: Metallo-beta-lactamase type 2 (Klebsiella pneumoniae) (UniProt C7C422); assay: qHTS to identify inhibitors of the New Delhi Metallo-beta-lactamase (NDM): assay validation screen against the NCATS LOPAC Collection (AID 1794843); conditions: NDM-1 enzyme, nitrocefin hydrolysis, absorbance 485 nm; series mostly up to 38.4 µM;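 note: nitrocefin turnover by NDM-1 measured as 485 nm absorbance at plateau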
Metallo-beta-lactamase type 2 (Klebsiella pneumoniae), sequence (C7C422 whole entry, looked up): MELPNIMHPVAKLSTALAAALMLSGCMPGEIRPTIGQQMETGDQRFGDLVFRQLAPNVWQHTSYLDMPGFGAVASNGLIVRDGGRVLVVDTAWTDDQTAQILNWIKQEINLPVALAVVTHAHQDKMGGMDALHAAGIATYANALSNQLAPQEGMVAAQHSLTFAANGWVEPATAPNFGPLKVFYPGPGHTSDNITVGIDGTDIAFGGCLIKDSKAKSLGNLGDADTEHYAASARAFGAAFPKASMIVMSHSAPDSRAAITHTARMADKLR
How it was run: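 NDM-1 at 2 nM final in 50 mM HEPES pH 7.0, 1 uM ZnSO4, 0.01% Tween20, preincubated with LOPAC compounds pinned in DMSO; 50 uM nitrocefin (stock) added. Hydrolysis read as absorbance at 485 nm in the plateau phase.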

[3] = target: Glutathione peroxidase 1 (Homo sapiens) (UniProt P07203); assay: Primary qHTS Assay for Inhibitors of Recombinant Selenoprotein Glutathione Peroxidase 1 (GPX1) (AID 1845191); conditions: recombinant GPX1, GR-coupled NADPH fluorescence, 15 min; series mostly up to 48.8 µM; note: nearly all actives have a fitted effect of over 65% in size
Glutathione peroxidase 1 (Homo sapiens), sequence (P07203 whole entry, looked up): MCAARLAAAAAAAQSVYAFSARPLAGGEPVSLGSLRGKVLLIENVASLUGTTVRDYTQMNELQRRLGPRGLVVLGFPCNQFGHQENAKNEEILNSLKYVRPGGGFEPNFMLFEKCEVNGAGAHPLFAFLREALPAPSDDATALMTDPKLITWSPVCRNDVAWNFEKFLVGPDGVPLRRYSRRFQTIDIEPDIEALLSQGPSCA
How it was run: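 Recombinant GPX1 (10 nM final) was preincubated with compound for 30 min at room temperature, then reacted with 1 mM GSH, 0.5 mM CHP, 0.5 mM NADPH and 100 nM glutathione reductase; NADPH fluorescence (340/450 nm) was read at 0 and 15 min.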

[4] = target: Phospholipid hydroperoxide glutathione peroxidase GPX4 (Homo sapiens) (UniProt P36969); assay: Primary qHTS Assay for Inhibitors of Recombinant Selenoprotein Glutathione Peroxidase 4 (GPX4) (AID 1845192); conditions: recombinant GPX4, GR-coupled NADPH fluorescence, 15 min; series mostly up to 50 µM; note: nearly all actives have a fitted effect of over 65% in size
Phospholipid hydroperoxide glutathione peroxidase GPX4 (Homo sapiens), sequence (P36969 whole entry, looked up): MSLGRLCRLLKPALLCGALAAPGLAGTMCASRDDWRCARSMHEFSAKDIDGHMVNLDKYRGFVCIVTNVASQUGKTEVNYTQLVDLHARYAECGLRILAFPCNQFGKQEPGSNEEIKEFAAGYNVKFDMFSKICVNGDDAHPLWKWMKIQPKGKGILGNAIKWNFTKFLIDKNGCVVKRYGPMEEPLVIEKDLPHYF
How it was run: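 GR-coupled readout: 100 nM GR, 1 mM GSH, 0.5 mM NADPH; NADPH fluorescence (ex 340/em 450 nm) read at t=0 and after 15 min RT. GPX4 200 nM, preincubated 30 min with compound; substrate 0.5 mM CHP.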

[5] = NCATS anti-infectives library activity on HEK293 viability as a counter-qHTS vs the C. elegans viability qHTS (AID 1745854); conditions: HEK293 viability counter-screen; series mostly up to 41.8 µM;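 note: HEK293 cells exposed to compounds for 24 hr before the viability read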
How it was run: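 Compounds were acoustically plated (several concentrations, 1:5, final up to 41.7 uM), then 1500 HEK293 cells added per well and incubated 24 hr at 37C, 5% CO2. CellTiter-Glo was added and luminescence read after 10 min.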

[6] = NCATS anti-infectives library activity on the primary C. elegans qHTS viability assay (AID 1745855; calls by dose curve; note: potency is the fitted concentration of half-maximal effect); conditions: C. elegans worm area imaging, day 7
How it was run: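 Viability read-out is GFP fluorescence of PE254-GFP-FLuc C. elegans, measured by laser cytometry (488 nm) at day 0, 3 and 7. Ten L1 worms per well were incubated 7 days at 21 °C with compounds and bacterial capsules in S medium.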

[7] = target: Nuclear receptor subfamily 1 group I member 3 (Homo sapiens) (UniProt Q14994); assay: Primary qHTS for antagonist of constitutive androstane receptor (CAR) against the NCATS DSHEA and TCM libraries (AID 1794836); conditions: CAR reporter cell assay, antagonist mode, luciferase; series mostly up to 40 µM
Nuclear receptor subfamily 1 group I member 3 (Homo sapiens), sequence (Q14994 whole entry, looked up): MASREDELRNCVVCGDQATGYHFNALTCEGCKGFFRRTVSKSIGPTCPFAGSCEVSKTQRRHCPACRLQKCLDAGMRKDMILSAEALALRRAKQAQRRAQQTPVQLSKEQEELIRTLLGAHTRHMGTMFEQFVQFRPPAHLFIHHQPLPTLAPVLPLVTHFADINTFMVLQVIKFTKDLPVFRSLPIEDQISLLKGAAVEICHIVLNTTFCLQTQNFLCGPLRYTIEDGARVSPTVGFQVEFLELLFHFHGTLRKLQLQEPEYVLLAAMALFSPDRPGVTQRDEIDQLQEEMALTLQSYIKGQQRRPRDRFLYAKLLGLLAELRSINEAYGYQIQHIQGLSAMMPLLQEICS
How it was run: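 HepG2 cells stably carrying hCAR and a CYP2B6 luciferase reporter (2,500 cells/well) attached for 5 h, then received compounds with 48 uM CITCO for 24 h at 37C. ONE-Glo luminescence read antagonism; CellTiter-Fluor (405/540 nm) gave viability.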

[8] = target: Catechol O-methyltransferase (Homo sapiens) (UniProt P21964); assay: Confirmatory Screen for Target Class Profiling of Small Molecule Inhibitors of Methyltransferases (AID 1745852; calls by dose curve; note: potency is the fitted concentration of half-maximal effect); conditions: MTase-Glo luminescence, SAH detection, recombinant enzyme; measured here: COMT max response; stronger effect = lower value
Catechol O-methyltransferase (Homo sapiens), sequence (P21964 whole entry, looked up): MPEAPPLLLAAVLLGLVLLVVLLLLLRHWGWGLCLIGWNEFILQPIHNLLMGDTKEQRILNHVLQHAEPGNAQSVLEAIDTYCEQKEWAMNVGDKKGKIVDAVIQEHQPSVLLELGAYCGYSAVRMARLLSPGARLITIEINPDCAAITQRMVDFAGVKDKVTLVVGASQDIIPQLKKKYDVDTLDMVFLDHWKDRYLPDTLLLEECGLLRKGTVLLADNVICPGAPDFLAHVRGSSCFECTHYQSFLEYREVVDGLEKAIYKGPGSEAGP

[9] = target: Guanidinoacetate N-methyltransferase (Homo sapiens) (UniProt Q14353); assay: as above; conditions: MTase-Glo luminescence, SAH detection, recombinant enzyme; activity change, negative = inhibition: at 57.3 µM (top of the series)
[10] = target: Nicotinamide N-methyltransferase (Homo sapiens) (UniProt P40261); assay: as above; conditions: MTase-Glo luminescence, SAH detection, recombinant enzyme; measured here: NNMT max response; stronger effect = lower value
Nicotinamide N-methyltransferase (Homo sapiens), sequence (P40261 whole entry, looked up): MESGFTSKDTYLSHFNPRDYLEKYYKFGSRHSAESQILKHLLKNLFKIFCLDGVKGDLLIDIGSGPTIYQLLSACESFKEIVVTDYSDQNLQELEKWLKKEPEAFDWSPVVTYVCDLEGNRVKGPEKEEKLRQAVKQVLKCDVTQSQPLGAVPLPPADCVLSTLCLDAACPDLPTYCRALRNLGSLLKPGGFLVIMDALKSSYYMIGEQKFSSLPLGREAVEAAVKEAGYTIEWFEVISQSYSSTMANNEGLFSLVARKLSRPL

[11] = target: Phenylethanolamine N-methyltransferase (Homo sapiens) (UniProt P11086); assay: as above; conditions: MTase-Glo luminescence, SAH detection, recombinant enzyme; measured here: PNMT max response; stronger effect = lower value
Phenylethanolamine N-methyltransferase (Homo sapiens), sequence (P11086 whole entry, looked up): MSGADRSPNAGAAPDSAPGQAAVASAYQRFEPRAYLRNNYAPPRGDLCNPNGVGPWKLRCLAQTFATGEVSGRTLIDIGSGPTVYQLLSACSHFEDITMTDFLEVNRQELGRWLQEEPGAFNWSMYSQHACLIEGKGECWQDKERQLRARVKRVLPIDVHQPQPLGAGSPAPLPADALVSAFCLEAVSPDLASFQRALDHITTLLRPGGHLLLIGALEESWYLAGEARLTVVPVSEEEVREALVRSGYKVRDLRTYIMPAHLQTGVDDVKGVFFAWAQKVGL

[12] = Viability counterscreen for antagonist of constitutive androstane receptor (CAR) against the NCATS DSHEA and TCM libraries (AID 1794837); conditions: CAR reporter cell line viability counterscreen, qHTS; series mostly up to 40 µM;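 note: compound exposure lasted 24 h before viability reading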
How it was run: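 HepG2-CYP2B6-hCAR cells (2,500/well) were allowed to attach for 5 h, then exposed to compounds with 48 uM CITCO for 24 h at 37C. Viability was read by CellTiter-Fluor fluorescence after 1 h.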

[13] = Viability counterscreen for agonist of constitutive androstane receptor (CAR) against the NCATS DSHEA and TCM libraries (AID 1794838); conditions: HepG2 cell viability counterscreen, CAR agonist assay; series mostly up to 40 µM
How it was run: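 HepG2-CYP2B6-hCAR cells (2,500/well) attached 5 h, then got compounds plus 0.75 uM PK11195 final. After 24 h at 37C, viability read by CellTiter-Fluor fluorescence (Ex/Em 405/540 nm).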

[14] = target: Nuclear receptor subfamily 1 group I member 3 (Homo sapiens) (UniProt Q14994); assay: Primary qHTS for agonist of constitutive androstane receptor (CAR) against the NCATS DSHEA and TCM libraries (AID 1794839); conditions: CAR agonist reporter cells, qHTS luminescence; note: potency is the fitted concentration of half-maximal effect
How it was run: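 HepG2-CYP2B6-hCAR cells (2,500/well) were attached for 5 h, then treated for 24 h at 37 °C with compounds plus 0.75 µM PK11195. Luciferase luminescence (ONE-Glo) was read, with CellTiter-Fluor viability (Ex/Em 405/540 nm).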

[15] = HepG2 viability counterscreen (readout 2: ATP content) against the NCATS DSHEA and TCM libraries (AID 1794840); conditions: ATP content luminescence; series mostly up to 27.3 µM;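 note: HepG2 cells exposed to substances for about 24 h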
How it was run: (§1)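 HepG2 cells (1,000 cells/well) attached ~4 h, then treated ~24 h at 37C with substances. Protease activity read by GF-AFC (25 uM final, 30 min, Ex/Em 380/510 nm); ATP content then by CellTiter-Glo luminescence.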

[16] = HepG2 viability counterscreen (readout 1: protease activity) against the NCATS DSHEA and TCM libraries (AID 1794841); conditions: qHTS concentration series; series mostly up to 27.3 µM;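 note: cells exposed to compounds for about 24 h before the protease read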
How it was run: as §1

[17] = target: Rap guanine nucleotide exchange factor 3 (Homo sapiens) (UniProt O95398); assay: Counterscreen qHTS for antagonist of cAMP-regulated guanine nucleotide exchange factor 3 (EPAC1) (AID 1645888); conditions: Rap1B-BODIPY-GDP nucleotide exchange, fluorescence; series mostly up to 30.8 µM;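 note: fluorescence loss as bound BODIPY-GDP is released from Rap1B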
Rap guanine nucleotide exchange factor 3 (Homo sapiens), sequence (O95398 whole entry, looked up): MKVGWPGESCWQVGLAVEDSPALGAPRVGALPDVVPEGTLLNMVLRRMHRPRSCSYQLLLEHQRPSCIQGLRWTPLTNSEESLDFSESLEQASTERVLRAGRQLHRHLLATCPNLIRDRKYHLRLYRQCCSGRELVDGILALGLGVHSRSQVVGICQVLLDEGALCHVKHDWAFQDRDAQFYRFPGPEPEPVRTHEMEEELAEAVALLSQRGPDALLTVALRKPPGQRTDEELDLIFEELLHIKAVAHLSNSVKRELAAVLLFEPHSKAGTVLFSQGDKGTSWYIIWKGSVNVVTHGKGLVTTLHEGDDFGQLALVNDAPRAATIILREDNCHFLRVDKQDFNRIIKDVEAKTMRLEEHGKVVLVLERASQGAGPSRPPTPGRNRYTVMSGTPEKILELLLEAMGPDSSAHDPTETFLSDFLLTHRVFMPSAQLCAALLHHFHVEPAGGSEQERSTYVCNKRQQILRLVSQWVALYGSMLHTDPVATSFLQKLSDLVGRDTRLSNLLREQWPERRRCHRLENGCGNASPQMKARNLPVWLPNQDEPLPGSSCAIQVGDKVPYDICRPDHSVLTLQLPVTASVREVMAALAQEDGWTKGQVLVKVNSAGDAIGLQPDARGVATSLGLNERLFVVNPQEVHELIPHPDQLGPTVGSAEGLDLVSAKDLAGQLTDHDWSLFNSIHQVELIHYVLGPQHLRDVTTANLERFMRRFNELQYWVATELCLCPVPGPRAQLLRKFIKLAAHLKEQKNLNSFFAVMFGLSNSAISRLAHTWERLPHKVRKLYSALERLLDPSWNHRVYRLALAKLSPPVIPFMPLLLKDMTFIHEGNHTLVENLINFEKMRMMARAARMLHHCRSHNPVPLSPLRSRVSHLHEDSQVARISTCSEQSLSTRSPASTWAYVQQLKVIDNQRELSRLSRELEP
How it was run: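 Measured: fluorescence of BODIPY-GDP bound to Rap1B, which falls as exchange proceeds. Conditions include 50 uM competing GDP, 5 and 30 min reads, and a later cAMP challenge for antagonist detection.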

## O=c1oc2ccccc2c(O)c1C(CC(O)c1ccc(-c2ccc(Br)cc2)cc1)c1ccccc1 (stereo unspecified)
[1]
  Potency: 44.1 µM (active)

## O=c1[nH]c2ccccc2n1CCCN1CCC(n2c(=O)[nH]c3cc(Cl)ccc32)CC1
[2]
  outcome: inactive
[3]
  Potency: inactive

## CC(=O)[C@H]1CC[C@H]2[C@@H]3CC[C@H]4C[C@H](O)CC[C@]4(C)[C@H]3C(=O)C[C@]12C
[2]
  outcome: inactive
[3]
  Potency: inactive
[4]
  Potency: inactive

## c1ccc(C2CC2)c(OCC2=NCCN2)c1
[2]
  outcome: inactive
[3]
  Potency: inactive

## Cc1cccc(C)c1NC1=NCCCS1
[2]
  outcome: inactive
[3]
  Potency: inactive

## NN=C(N)N
[2]
  outcome: inactive
[3]
  Potency: inactive
[4]
  Potency: inactive

## Cc1sc2c(c1C)C(c1ccc(Cl)cc1)=N[C@@H](CC(=O)OC(C)(C)C)c1nnc(C)n1-2
[5]
  outcome: inactive
[6]
  Potency: 4.09 µM (active)
[3]
  Potency: inactive
[4]
  Potency: inactive

## O=c1c(O)c(-c2ccc(O)c(O)c2)oc2cc(O)cc(O)c12
[7]
  outcome: inactive

## CC(C)=CCOc1c2occc2cc2ccc(=O)oc12
[8]
  activity: -8.52%
[9]
  activity change, negative = inhibition: -1.68%
[10]
  activity: -26.3%
[11]
  activity: -3.85%
[7]
  outcome: inactive
[12]
  outcome: inactive
[13]
  outcome: inactive
[14]
  Potency: 14.1 µM (active)
[15]
  outcome: inactive
[16]
  outcome: inactive
[2]
  outcome: inactive
[3]
  Potency: inactive

## NCC(CC(=O)O)c1ccc(Cl)cc1 (stereo unspecified)
[5]
  outcome: inactive
[2]
  outcome: inactive
[3]
  Potency: inactive

## Nc1ccncc1
[8]
  activity: 0%
[9]
  Potency: 30.6 µM (active)
[10]
  activity: -30.8%
[11]
  activity: -0.809%
[2]
  outcome: inactive
[3]
  Potency: inactive
[4]
  Potency: inactive

## CN1C[C@H](CNC(=O)OCc2ccccc2)C[C@@H]2c3cccc4c3c(cn4C)C[C@H]21
[8]
  activity: -5.5%
[9]
  activity change, negative = inhibition: 5.68%
[10]
  activity: -16.1%
[11]
  activity: -5.43%
[2]
  outcome: inactive
[3]
  Potency: inactive

## CCCN1CCC[C@@H]2Cc3nc(N)ncc3C[C@H]21
[2]
  outcome: inactive
[3]
  Potency: inactive

## CNCC(O)c1ccc(O)cc1 (stereo unspecified)
[2]
  outcome: inactive
[3]
  Potency: inactive

## COc1ccc(C(CN(C)C)C2(O)CCCCC2)cc1 (stereo unspecified)
[2]
  outcome: inactive
[3]
  Potency: inactive

## Clc1ccc(COC(Cn2ccnc2)c2ccc(Cl)cc2Cl)cc1 (stereo unspecified)
[1]
  Potency: 44.1 µM (active) and inactive
[17]
  outcome: inactive
[3]
  Potency: inactive

## CC[C@@H](CO)NC(=O)[C@@H]1C=C2c3cccc4[nH]cc(c34)C[C@H]2N(C)C1
[2]
  outcome: inactive
[3]
  Potency: inactive

## Fc1ccc(C(OCCN2CCN(CCCc3ccccc3)CC2)c2ccc(F)cc2)cc1
[2]
  outcome: inactive
[3]
  Potency: inactive
[4]
  Potency: inactive

## N#CC(C#N)=Cc1ccc(O)c(O)c1
[8]
  activity: 34.9%
[9]
  activity change, negative = inhibition: 1.06%
[10]
  activity: -6.68%
[11]
  activity: -1.74%
[3]
  Potency: inactive

## CC(C)(C)CC(C)(C)c1ccc(O)cc1
[1]
  Potency: 49.4 µM (active) and 56.9 µM (active)
[3]
  Potency: inactive
[4]
  Potency: inactive

## CC[C@@H](CO)NC(=O)[C@@H]1C=C2c3cccc4c3c(cn4C)C[C@H]2N(C)C1
[8]
  activity: 1.79%
[9]
  activity change, negative = inhibition: -1.19%
[10]
  activity: -2.9%
[11]
  activity: -4.59%
[2]
  outcome: inactive
[3]
  Potency: inactive
[4]
  Potency: inactive

## CC(C)=CC1C(C(=O)OCc2cccc(Oc3ccccc3)c2)C1(C)C (stereo unspecified)
[1]
  Potency: inactive
[3]
  Potency: inactive

## CCC1(C2=NCCN2)Cc2ccccc2O1 (stereo unspecified)
[2]
  outcome: inactive
[3]
  Potency: inactive

## Cc1ccc(S(=O)(=O)N[C@@H](CCCCN)C(=O)CCl)cc1
[2]
  outcome: inactive
[3]
  Potency: inactive

## CC[N+](CC)(CC)CC
[8]
  activity: 2.75%
[9]
  activity change, negative = inhibition: 3.74%
[10]
  activity: -4.15%
[11]
  activity: 4.2%

## O=C1NCN(c2ccccc2)C12CCN(CC1COc3ccccc3O1)CC2 (stereo unspecified)
[2]
  outcome: inactive
[3]
  Potency: inactive

## Oc1cc(Cl)ccc1Oc1ccc(Cl)cc1Cl
[1]
  Potency: 52 µM (active)
[3]
  Potency: inactive

## NCC(O)c1ccc(O)cc1 (stereo unspecified)
[2]
  outcome: inactive
[3]
  Potency: inactive
[4]
  Potency: inactive

## NCC1(CC(=O)O)CCCCC1
[2]
  outcome: inactive
[3]
  Potency: inactive
[4]
  Potency: inactive

## CCCC1CCCCN1 (stereo unspecified)
[3]
  Potency: inactive

## CN1CCN(C(=O)O[C@H]2c3nccnc3C(=O)N2c2ccc(Cl)cn2)CC1
[3]
  Potency: inactive

## N[C@@H]1C[C@H]1c1ccccc1
[3]
  Potency: inactive

## CC(CCc1ccccc1)NC(C)C(O)c1ccc(O)cc1 (stereo unspecified)
[2]
  outcome: inactive
[3]
  Potency: inactive
[4]
  Potency: inactive

## CC(=O)[C@H]1CC[C@H]2[C@@H]3CC[C@H]4C[C@](C)(O)CC[C@]4(C)[C@H]3CC[C@]12C
[2]
  outcome: inactive
[3]
  Potency: inactive
[4]
  Potency: inactive

## CC(C)NCC(O)c1ccccc1Cl (stereo unspecified)
[3]
  Potency: inactive

## CC(C)CC(N(C)C)C1(c2ccc(Cl)cc2)CCC1 (stereo unspecified)
[3]
  Potency: inactive
